# Results taken from PubChem BioAssay (NCI).
# Compounds without any hit were thinned out: in the full panel of roughly 83,000, 20% have a hit.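 Values shown are percent growth following 48 h exposure of cells in 96-well plates to a single concentration of compound; below 10 was considered active.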 The source made the active and inactive calls.
# System: NCI-H460 lung
# Assay: NCI-60 one-dose screen, 48 h (100 = growth as untreated, 0 = no growth, -100 = all killed)
# Settings: 10 µM unless noted
# Method: Growth inhibition of the NCI-H460 human Non-Small Cell Lung tumor cell line is measured as a screen for anti-cancer activity. Cells are grown in 96 well plates and exposed to the test compound for 48 hours. Compounds are tested at a single concentration, which is 10^-5 M for most compounds. The reported endpoint is percent growth (GI% or GIPRCNT), where numbers from 0 - 100% represent growth inhibition, and numbers from -100% - 0 represent cell death. For example, a value of 40 represents 60% growth inhibition. A value of 0 means no net growth occurred over the course of the experiment. A value of -40 indicates 40% of cells at the beginning of the experiment died by the end of the experiment. A value of -100 means all cells are dead at the end of the experiment.
# NCI-60 Human Tumor Cell Lines Screen was performed using the standard one-dose NCI protocol, which is described in more detail at https://dtp.cancer.gov/discovery_development/nci-60/default.htm.
# Compounds with GIPRCNT values below 10 were considered active. Activity score was based on GIPRCNT using the following formula: […]
# Score is 0 for GIPRCNT values of 100 or above, 50 for GIPRCNT values of 0, and 100 for GIPRCNT values of -100.
row,SMILES,growth
1,CC1(C)CC(=O)C2=C(C1)C(c1ccc(Cl)cc1)n1ncc(C#N)c1N2 (stereo not given),106% (inactive)
2,O=C(OCc1ccc2c(Cl)cc(Cl)c(O)c2n1)N1CCN(C(=O)c2cc3ccccc3[nH]2)CC1,12.8% (inactive)
3,Cc1[nH]n(-c2cccc(Cl)c2)c(=O)c1/C=C1\C=c2ccccc2=CC1=O,79% (inactive)
4,O=C(CSc1nnnn1-c1ccccc1)Nc1ccc(Oc2ccccc2)cc1,110% (inactive)
5,COc1cc2c3c(c4c5ccccc5[nH]c4c2c(OC)c1OC)C(=O)N(CCN1CCCCC1)C3=O,-48.3% (active)
6,COCCn1cc(-c2csc(-c3c[nH]c4ccc(F)cc34)n2)c2cccnc21,15.1% (inactive)
7,O=C1OCC2=C1C(c1ccccc1)c1cc3c(cc1N2CCO)OCCO3 (stereo not given),5.36% (active)
8,Cc1c2cnccc2c(C)c2c1c1cc(CO)ccc1n2C,-32.5% (active)
9,COc1ccc(/C=C(\C(=O)NCc2cccnc2)S(=O)(=O)c2ccccc2)cc1OC,14.7% (inactive)
10,CCN(CC)CCOc1ccc2ccc(=O)oc2c1,110% (inactive)
11,COc1cc(/C=C/C(=O)c2cccc(-n3cc(-c4ccc(Cl)cc4)[nH]c3=O)c2)ccc1O,93.7% (inactive)
12,C=C[C@@]1(C)CC(=O)[C@@H](C(C)(C)c2cn(C)c3ccc(Br)cc23)C[C@@H]1O[Si](C)(C)C(C)(C)C,101% (inactive)
13,COc1cc(Cc2cc(OC)c(O)c(OC)c2)cc(OC)c1O,99.1% (inactive)
14,CNCCCNc1nc2ccccc2c2c(=O)c3cc(Cl)ccc3sc12,-70.5% (active)
15,O=C(/C=C/c1cn(-c2ccccc2)nc1-c1ccccc1)CCC(=O)NO,113% (inactive)
16,O=C(C1=Cc2cc3ccccc3n2Cc2cnnn21)c1ccc(F)cc1,106% (inactive)
17,O=c1oc2ccccc2cc1-c1nn(-c2ccccc2)cc1-c1nn[nH]n1,105% (inactive)
18,COc1ccc(C2C3=C(COC3=O)N(CCO)c3cc4c(cc32)OCO4)cc1OC (stereo not given),95.8% (inactive)
19,Nc1nc(N)c2c(n1)NC(c1cccc(Nc3ccnc4cc(C(F)(F)F)ccc34)c1)CC(c1ccc3c(c1)OCO3)=N2 (stereo not given),58.8% (inactive)
20,N#Cc1c(-c2ccccc2)nc2c(c(-c3ccccc3)nn2-c2ccccc2)c1-c1ccc(N2CCCCC2)cc1,103% (inactive)

row,SMILES,growth
1,N#Cc1ccc(/C=C/c2cn(-c3ccccc3)nc2-c2cccc([N+](=O)[O-])c2)cc1,40.1% (inactive)
2,CC1(/C=C/c2ccc(-c3ccccc3)cc2)CCn2cnc3ncnc(c32)N1O (stereo not given),3.93% (active)
3,CC1SC(c2ccccc2O)N(NC(=O)CCC(=O)c2nc3ncccc3[nH]2)C1=O (stereo not given),103% (inactive)
4,O=C(Nc1cccnc1Nc1ccccc1)c1cn(Cc2cccc(Oc3ccccc3)c2)nn1,42.6% (inactive)
5,CC(O)CNC(Cc1ccccc1)c1ccc2c(c1)OCO2 (stereo not given),103% (inactive)
6,O=C(/C=C/c1cccc(Oc2ccccc2)c1)c1ccc(Nc2nc(Nc3ccc(F)cc3)nc(Nc3ccc(Cl)cc3)n2)cc1,108% (inactive)
7,COCCOC(C)C(/C=N/NC(N)=S)=N/NC(N)=S (stereo not given),85.8% (inactive)
8,O=C1Nc2ccccc2/C1=N/N1C(=O)CN(CCCl)C1=O,102% (inactive)
9,Cn1cc(-c2nc3c(F)cc4[nH]ncc4c3c3c2CCCC3)c(C(F)(F)F)n1,37.5% (inactive)
10,O=C(NN1C(=O)CSC1c1cccc([N+](=O)[O-])c1)c1ccc(NC(=O)c2ccccn2)cc1 (stereo not given),102% (inactive)
11,COC1C(O)CC(OC2CC(OC3CC(O[C@@H]4C(=O)c5c(cc6cc(OC7CC(OC8CC(O)C(O)C(C)O8)C(O)C(C)O7)c(C)c(O)c6c5O)CC4[C@H](OC)[C@@H](O)C(C)=O)OC(C)C3O)OC(C)C2O)OC1C (stereo not given in full),7.99% (active)
12,COc1cc(N2C(=O)[C@H](Cl)C2c2ccc(SC)cc2)cc(OC)c1OC (stereo not given in full),5.39% (active)
13,CC(C)(C)CC(C)(C)Nc1c(-c2c(O)c3ccccc3oc2=O)nc2sc3ccccc3n12,16.6% (inactive)
14,N#Cc1c(-c2ccccc2)cc(-c2ccccc2)n(CCCCC(=O)NO)c1=O,73% (inactive)
15,Cc1nn(C)c2ncnc(N/N=C/c3cccc(O)c3O)c12,2.65% (active)
16,O=[N+]([O-])c1ccccc1Nc1ccc2ccccc2c1,84.4% (inactive)
17,C/C(=N\Nc1ccccc1)c1ccc(NC2=CC(=O)c3ccccc3C2=O)cc1,23.5% (inactive)
18,N=C(N)c1ccc(OCCSCCOc2ccc(C(=N)N)cc2)cc1,27.1% (inactive)
19,C#CCOc1cccc(Nc2ncnc3c2ncn3C2CCN(C(=O)CCl)C2)c1 (stereo not given),24.7% (inactive)
20,CC/C(=C(\c1ccc(Cl)cc1)c1ccc(OCCN2CCCCC2)cc1)c1ccc(O)cc1,-34.5% (active)
